Experimental data reported in PubChem BioAssay.
Activity calls are given as the source filed them.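 How the source made its calls, unless noted: active means inhibition at or above 50% at 10 µM; inactive means inhibition below 50%.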

Columns and labels:
[1] = inhibitors of TNFa-induced NFkB p65 translocation, primary screen, imaging, HUVEC, MLSMR starter and 10KST1 sets (AID 438;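 active means inhibition above 20% together with a positive visual image hit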;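 further: compound added about 3h40 before a 20 min TNFalpha stimulation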;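 on inhibition: signal is the nuclear over cytoplasmic p65 intensity ratio per well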); conditions: HUVEC TNFa-induced p65 nuclear translocation; cell count: measured here: nuclei count (cytotoxicity indicator), at 2.08 µM; inhibition: at 2 µM, stronger effect = higher value, 0% TNFa-plus-vehicle, 100% no-TNFa wells
[2] = reduction of polyQ htt aggregates in cells – imaging, exon1htt(103Q)mCFP cells, high-content imaging, primary screen (AID 483;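 active means visual image review flags a hit and inhibition of aggregation exceeds 20%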;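 further: compound exposure lasted 3 days before fixation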;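 on nuclei count: percent of the per-plate median nuclei count of sample wells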); conditions: exon1htt(103Q)mCFP cell line, aggregate imaging, at 2 µM; inhibition of aggregation: stronger effect = higher value; nuclei count: measured here: cell count, toxicity
[3] = endothelial E-selectin expression blockers – imaging, HUVEC, immunofluorescence, MLSMR starter and 10KST1 sets, primary screen (AID 487;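 active means visually confirmed hit in the image check and inhibition above 20%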;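 on inhibition: signal is fraction of cell area covered by stained E-selectin grains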;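 on nuclei count: 100% = median nuclei count of all wells on the same plate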); conditions: HUVEC TNFalpha-induced E-selectin immunofluorescence imaging, at 2 µM; inhibition: stronger effect = higher value; nuclei count: measured here: cell number, toxicity
[4] = biological target: Voltage-gated potassium channel subunit beta-2 (Rattus norvegicus) (UniProt P62483); test: inhibitors of rat Kvbeta2 reductase activity – biochemical, NADPH fluorescence, primary screen (AID 622;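 active means fluorescence slope higher than the sample average by over 3 SD, cut at about -0.22 in these data, passing the limit was not always enough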;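 further: slope of raw intensity against log time taken from 70 to 1610 s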); conditions: recombinant KvBeta, 4-cyanobenzaldehyde reduction, at 10 µM, stronger effect = higher value
Chain of Voltage-gated potassium channel subunit beta-2 (Rattus norvegicus) (P62483 whole entry, looked up): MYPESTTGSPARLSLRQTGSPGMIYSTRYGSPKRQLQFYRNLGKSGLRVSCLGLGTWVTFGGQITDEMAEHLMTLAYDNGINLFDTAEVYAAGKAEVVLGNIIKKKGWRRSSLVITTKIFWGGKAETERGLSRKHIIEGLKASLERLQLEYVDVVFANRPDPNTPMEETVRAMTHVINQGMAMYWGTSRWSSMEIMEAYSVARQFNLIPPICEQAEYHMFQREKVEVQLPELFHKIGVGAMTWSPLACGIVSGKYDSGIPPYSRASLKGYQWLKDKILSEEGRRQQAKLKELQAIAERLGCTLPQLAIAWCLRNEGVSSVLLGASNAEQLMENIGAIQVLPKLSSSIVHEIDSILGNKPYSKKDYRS

[5] = biological target: Voltage-gated potassium channel subunit beta-2 (Rattus norvegicus) (UniProt P62483); test: enhancers of rat Kvbeta2 NADPH turnover – biochemical, NADPH fluorescence, primary screen (AID 623;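 active means NADPH fluorescence slope more negative than the mean of all samples by about 3 SD, 99.7% confidence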;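 further: fluorescence intensity change per second fitted from 20 to 320 s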); conditions: Recombinant KvBeta, NADPH fluorescence decrease slope, 10 min; at 10 µM; stronger effect = lower value
[6] = biological target: Alpha-2C adrenergic receptor (Homo sapiens) (UniProt P18825); test: compounds altering alpha2C-coupled GIRK flux – cell-based, HEK293 alpha2C/GIRK1/2, thallium flux, primary screen (AID 624;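 active means fluorescence slope after compound addition differing from the mean of all screened samples at 99.7% confidence, in either direction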;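 further: slope of fluorescence ratio to pre-addition baseline per second over 15 to 24 s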); conditions: thallium flux BTC fluorescence, at 10 µM, actives lie on both sides
Chain of Alpha-2C adrenergic receptor (Homo sapiens) (P18825 whole entry, looked up): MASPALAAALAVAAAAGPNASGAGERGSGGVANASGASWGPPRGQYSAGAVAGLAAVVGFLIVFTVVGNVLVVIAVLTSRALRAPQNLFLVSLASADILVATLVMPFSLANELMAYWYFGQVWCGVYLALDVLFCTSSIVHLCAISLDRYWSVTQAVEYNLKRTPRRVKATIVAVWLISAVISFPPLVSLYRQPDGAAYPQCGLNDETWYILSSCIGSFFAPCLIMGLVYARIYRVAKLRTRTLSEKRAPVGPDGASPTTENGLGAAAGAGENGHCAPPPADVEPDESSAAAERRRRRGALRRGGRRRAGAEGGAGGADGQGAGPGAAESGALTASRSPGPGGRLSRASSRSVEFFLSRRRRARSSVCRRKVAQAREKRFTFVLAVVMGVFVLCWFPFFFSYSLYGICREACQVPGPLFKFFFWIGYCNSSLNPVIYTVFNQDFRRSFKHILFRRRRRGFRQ

[7] = blockers of RIG-like receptor reporter activation – cell-based, Sendai virus stimulus, luciferase, 10K MLSCN set, TLR/RLR signaling modifier project, primary screen (AID 602276); conditions: HEK293 RL24 IRF3 luciferase reporter, at 10 µM, stronger effect = higher value;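 further: firefly luciferase from ISG56 promoter only with Renilla not read in this screen; 0% = Sendai virus plus DMSO and 100% = medium plus DMSO without virus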
[8] = TLR3 IRF3 reporter activation blockers – cell-based, poly I:C stimulus, luciferase, 10K MLSCN set, primary screen (AID 602277;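 active means inhibition of the reporter signal at or above 50%; inactive means inhibition below 50%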); conditions: HEK293-TLR3 RL24 IRF3 luciferase reporter, at 10 µM, stronger effect = higher value

Structure (SMILES) | cell count [1] | inhibition [1] | inhibition of aggregation [2] | nuclei count [2] | inhibition [3] | nuclei count [3] | fluorescence slope [4] | NADPH fluorescence slope [5] | slope [6] | inhibition [7] | inhibition [8]
O=C(Nc1cnn(C23CC4CC(CC(C4)C2)C3)c1)c1cnn2c(C(F)(F)F)cc(-c3ccco3)nc12 | 501 | -8.8% (inactive) | -4.4% (inactive) | 108% | -107% (inactive) | 121% | -0.498 (inactive) | -2.2e-05 (inactive) | 0.00429 (inactive) | 8.99% (inactive) | -44.9% (inactive)
O=C(Nc1cccnc1)c1noc2c1CCCCC2 | 253 | -3.9% (inactive) | 14.8% (inactive) | 98.5% | -1.4% (inactive) | 113% | -0.325 (inactive) | -1.6e-05 (inactive) | 0.00304 (inactive) | 33.4% (inactive) | -4.09% (inactive)
Cc1ccc(CN2C(=O)CCC2C(=O)NC2CCCC2)cc1 (stereo not drawn) | 382 | 1.3% (inactive) | 6.6% (inactive) | 103% | -19% (inactive) | 111% | -0.589 (inactive) | -3.4e-05 (inactive) | 0.00496 (inactive) | 12.8% (inactive) | 21.8% (inactive)
COc1cccc(-c2nnn(CC(=O)O)n2)c1 | 472 | -5.1% (inactive) | -19.3% (inactive) | 90.3% | -118% (inactive) | 233% | -0.468 (inactive) | 2.6e-06 (inactive) | 0.00693 (inactive) | 6.2% (inactive) | 43.8% (inactive)
COC(=O)c1cc(OC)c(OCc2cc(C(=O)OC)oc2C)c(OC)c1 | 753 | 1.5% (inactive) | -6.3% (inactive) | 106% | 32.8% (inactive) | 85.7% | -0.396 (inactive) | -6.5e-05 (inactive) | 0.00675 (inactive) | 17% (inactive) | 34.7% (inactive)
CN=Cc1cc(-c2ccccc2)sc1O | 330 | -2% (inactive) | -19.3% (inactive) | 126% | -90.3% (inactive) | 114% | -0.574 (inactive) | -1.5e-05 (inactive) | 0.00861 (inactive) | -23.3% (inactive) | -118% (inactive)
COCCNC(=O)c1snc2ccc(Cl)cc12 | 375 | 6.7% (inactive) | 4.9% (inactive) | 89.8% | -175% (inactive) | 97.3% | -0.563 (inactive) | 3.8e-05 (inactive) | 0.00546 (inactive) | -23.6% (inactive) | -62.4% (inactive)
CSc1nc2ccc(Nc3nc(N4CCOCC4)nc(N4CCOCC4)n3)cc2s1 | 391 | 4.9% (inactive) | 6.4% (inactive) | 106% | 17.6% (inactive) | 110% | -0.354 (inactive) | -2.2e-05 (inactive) | 0.00663 (inactive) | -24.9% (inactive) | -49.5% (inactive)
O=C(Nc1nc(-c2cccs2)cs1)c1cccc(S(=O)(=O)N2CCCCC2)c1 | 503 | 0% (inactive) | -5.4% (inactive) | 110% | -108% (inactive) | 124% | -0.479 (inactive) | -2.5e-05 (inactive) | 0.00684 (inactive) | 6.17% (inactive) | -7.26% (inactive)
CCOC(=O)CC(=O)Nc1c(C)cc(C)cc1C | 270 | 7.5% (inactive) | 12.8% (inactive) | 87.4% | 6.5% (inactive) | 105% | -0.416 (inactive) | 6.4e-05 (inactive) | 0.00527 (inactive) | -9.54% (inactive) | 2.4% (inactive)
CN1CCN(C2=C(Cl)C(=O)N(c3cccc(Cl)c3)C2=O)CC1 | 396 | 5.9% (inactive) | 8.6% (inactive) | 91.3% | -1.1% (inactive) | 97.4% | -0.355 (inactive) | -3.9e-05 (inactive) | 0.00541 (inactive) | 5.11% (inactive) | 13.1% (inactive)
Cc1nn(C)cc1NC(=O)CCSc1nc(-c2ccco2)cc(C(F)(F)F)n1 | 452 | -13.9% (inactive) | -12.3% (inactive) | 107% | 35.1% (inactive) | 106% | -0.615 (inactive) | -1.6e-06 (inactive) | 0.00399 (inactive) | -8.54% (inactive) | -43.3% (inactive)
CCOC(=O)N1CCC(N2C(=O)c3ccccc3C2Nc2ccc3c(C)cc(=O)oc3c2)CC1 (stereo not drawn) | 654 | 2.3% (inactive) | -19.4% (inactive) | 101% | -65.6% (inactive) | 121% | -0.0451 (active) | -9.7e-08 (inactive) | 0.00764 (inactive) | 14.2% (inactive) | 18% (inactive)
Cc1ccc(NCC(O)C(O)C(O)CO)cc1C (stereo not drawn) | 516 | 0.6% (inactive) | 1.3% (inactive) | 115% | -52.4% (inactive) | 128% | -0.455 (inactive) | 5.8e-07 (inactive) | 0.00562 (inactive) | 8.39% (inactive) | 8.99% (inactive)
COCCNC(=O)CCc1nc(-c2ccccc2)no1 | 294 | -5% (inactive) | -9.3% (inactive) | 103% | -98.3% (inactive) | 123% | -0.504 (inactive) | 2.6e-05 (inactive) | 0.00646 (inactive) | 18.6% (inactive) | 16.3% (inactive)
CC(=O)c1ccc(OCC(O)CN2CC(C)OC(C)C2)cc1 (stereo not drawn) | 310 | 8.6% (inactive) | 15% (inactive) | 92.4% | 0.4% (inactive) | 98.9% | -0.613 (inactive) | 9.2e-06 (inactive) | 0.00724 (inactive) | 9.28% (inactive) | 16.8% (inactive)
COc1ccc(CCNC(=O)C2=COCCO2)cc1 | 596 | 4.2% (inactive) | 51.2% (active) | 90.3% | 53.6% (active) | 99.1% | -0.545 (inactive) | -2.9e-05 (inactive) | 0.00546 (inactive) | -14.5% (inactive) | -26.2% (inactive)
Cc1ccc(NC(=O)c2ccco2)cc1NC(=O)CSc1nnc(-c2cccs2)n1C | 379 | -5.5% (inactive) | 16.8% (inactive) | 89.1% | 24.1% (inactive) | 98.1% | -0.394 (inactive) | -5.8e-05 (inactive) | 0.00449 (inactive) | 10.8% (inactive) | 14.1% (inactive)
CC(C)Cn1c(N)c(C(=O)COC(=O)c2cc(-c3ccco3)nc3ccccc23)c(=O)n(C)c1=O | 381 | -2.2% (inactive) | -4.3% (inactive) | 100% | -133% (inactive) | 110% | -0.482 (inactive) | -1.1e-05 (inactive) | 0.00566 (inactive) | 15.4% (inactive) | -3.29% (inactive)
O=C(NCCN1C(=O)C2C3C=CC(C3)C2C1=O)Nc1ccccn1 (stereo not drawn) | 635 | 0.8% (inactive) | 12.9% (inactive) | 72.4% | -12.9% (inactive) | 108% | -0.603 (inactive) | 1.9e-05 (inactive) | 0.00714 (inactive) | 7.16% (inactive) | 16.9% (inactive)
CCOc1ccccc1C(=O)NCc1ccc2c(c1)OCO2 | 414 | 1.1% (inactive) | -12.2% (inactive) | 98.8% | -18.7% (inactive) | 94.7% | -0.388 (inactive) | -3.6e-05 (inactive) | 0.00485 (inactive) | 10.4% (inactive) | -6.17% (inactive)
CN(C)c1cc(NC(=O)CN2CCOCC2)c2ccccc2n1 | 863 | 1.2% (inactive) | 6.6% (inactive) | 101% | -75% (inactive) | 131% | -0.549 (inactive) | -3.5e-05 (inactive) | 0.00612 (inactive) | 9.32% (inactive) | 46.3% (inactive)
O=C(CN1CCN(Cc2ccccc2)CC1)Nc1ccc(Cl)cn1 | 615 | -12.7% (inactive) | 19.3% (inactive) | 81.8% | -26% (inactive) | 92% | -0.502 (inactive) | -2.1e-05 (inactive) | 0.00402 (inactive) | 17.4% (inactive) | 29.5% (inactive)
CCN1CCN(C(c2cccs2)C(C)NC(=O)c2ccccc2)CC1 (stereo not drawn) | 528 | -0.3% (inactive) | -7.7% (inactive) | 102% | -20.1% (inactive) | 128% | -0.59 (inactive) | -3.6e-05 (inactive) | 0.00664 (inactive) | 8.51% (inactive) | 39.8% (inactive)
CCOC(=O)CSc1nnc(-c2ccccc2OC)o1 | 574 | -3.6% (inactive) | -42.2% (inactive) | 112% | -74.1% (inactive) | 105% | -0.523 (inactive) | -0.000143 (inactive) | 0.00552 (inactive) | -10.7% (inactive) | 99.6% (active)
CC1(C)CC(=O)c2cnc(NC(=O)CCc3ccccc3)nc2C1 | 608 | -15.9% (inactive) | -15.3% (inactive) | 112% | -24.7% (inactive) | 119% | -0.365 (inactive) | 9.1e-06 (inactive) | 0.00293 (inactive) | 14.3% (inactive) | 33% (inactive)
CCOC(=O)c1c(N)sn(-c2ccccc2)c1=S | 441 | -9.2% (inactive) | 5.4% (inactive) | 114% | -55.1% (inactive) | 112% | -0.37 (inactive) | -5.3e-05 (inactive) | 0.00599 (inactive) | 15.3% (inactive) | 20% (inactive)
O=C(C1CCCN(S(=O)(=O)c2cccnc2)C1)N1CCN(c2ccccn2)CC1 (stereo not drawn) | 671 | -0.3% (inactive) | -27.9% (inactive) | 108% | -1.7% (inactive) | 108% | -0.581 (inactive) | -1.6e-05 (inactive) | 0.00648 (inactive) | 5.38% (inactive) | 14% (inactive)
